The target in experiment [1] is NKX2-5 (Homo sapiens, UniProt P52952 125-210, R139K). Kind of experiment: PBM; 200 nM protein, PBS. Conditions: dsDNA, one strand shown.
Experiment [2] addresses NKX2-5 (Homo sapiens, UniProt P52952 125-210). Kind of experiment: PBM; 200 nM protein, PBS. Conditions: dsDNA, one strand shown.

This is an account of results in PMC11006913.

Chain of NKX2-5 (Homo sapiens, UniProt P52952 125-210, R139K) (P52952 125-210 R139K): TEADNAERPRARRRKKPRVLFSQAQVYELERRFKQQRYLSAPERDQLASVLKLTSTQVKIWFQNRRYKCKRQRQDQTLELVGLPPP
Chain of NKX2-5 (Homo sapiens, UniProt P52952 125-210) (P52952 125-210): as the sequence (P52952 125-210 R139K) above, with K15R counted along it

CCTCTCGA: the binding signal in experiment [1] was 11.2 upbm affinity estimate (log intensity, higher = more binding, comparable within an allelic series); in experiment [2], 11.3 upbm affinity estimate (log intensity, higher = more binding, comparable within an allelic series).

For CTGCCGCC, the binding signal in experiment [1] was 8.73 upbm affinity estimate (log intensity, higher = more binding, comparable within an allelic series); in experiment [2] it was 8.63 upbm affinity estimate (log intensity, higher = more binding, comparable within an allelic series).

With CCCTTAAC, the binding signal in experiment [1] is 10.9 upbm affinity estimate (log intensity, higher = more binding, comparable within an allelic series); in experiment [2], 10.8 upbm affinity estimate (log intensity, higher = more binding, comparable within an allelic series).

On to ACCACTCT, for which the binding signal was 11.3 upbm affinity estimate (log intensity, higher = more binding, comparable within an allelic series) in experiment [1] and 11.2 upbm affinity estimate (log intensity, higher = more binding, comparable within an allelic series) in experiment [2].

GCAGACCA: the binding signal in experiment [1] is 9.14 upbm affinity estimate (log intensity, higher = more binding, comparable within an allelic series); in experiment [2], 9.12 upbm affinity estimate (log intensity, higher = more binding, comparable within an allelic series).

As for CCACTAGA, the binding signal in experiment [1] is 11.3 upbm affinity estimate (log intensity, higher = more binding, comparable within an allelic series); in experiment [2], 11.2 upbm affinity estimate (log intensity, higher = more binding, comparable within an allelic series).

CCAACGCA: the binding signal in experiment [1] was 8.88 upbm affinity estimate (log intensity, higher = more binding, comparable within an allelic series); in experiment [2], 8.96 upbm affinity estimate (log intensity, higher = more binding, comparable within an allelic series).

Take GATGAGTA: the binding signal in experiment [1] is 11 upbm affinity estimate (log intensity, higher = more binding, comparable within an allelic series); in experiment [2], 10.9 upbm affinity estimate (log intensity, higher = more binding, comparable within an allelic series).

Consider CCCTAAGA, for which the binding signal in experiment [1] is 10.8 upbm affinity estimate (log intensity, higher = more binding, comparable within an allelic series); in experiment [2] it was 10.8 upbm affinity estimate (log intensity, higher = more binding, comparable within an allelic series).

Consider TGCGCGCA, for which the binding signal in experiment [1] was 9.19 upbm affinity estimate (log intensity, higher = more binding, comparable within an allelic series); in experiment [2], 9.1 upbm affinity estimate (log intensity, higher = more binding, comparable within an allelic series).

Turning to ATCCTTAG, the binding signal is 10.5 upbm affinity estimate (log intensity, higher = more binding, comparable within an allelic series) in experiment [1] and 10.5 upbm affinity estimate (log intensity, higher = more binding, comparable within an allelic series) in experiment [2].

Turning to AATAGTCT, the binding signal is 10.6 upbm affinity estimate (log intensity, higher = more binding, comparable within an allelic series) in experiment [1] and 10.7 upbm affinity estimate (log intensity, higher = more binding, comparable within an allelic series) in experiment [2].

For CGGCGAAC, the binding signal in experiment [1] is 8.65 upbm affinity estimate (log intensity, higher = more binding, comparable within an allelic series); in experiment [2] it was 8.62 upbm affinity estimate (log intensity, higher = more binding, comparable within an allelic series).

Take CCTGGCAG: the binding signal in experiment [1] was 8.78 upbm affinity estimate (log intensity, higher = more binding, comparable within an allelic series); in experiment [2] it was 8.78 upbm affinity estimate (log intensity, higher = more binding, comparable within an allelic series).

For CGCGAGCC, the binding signal in experiment [1] is 8.97 upbm affinity estimate (log intensity, higher = more binding, comparable within an allelic series); in experiment [2], 8.93 upbm affinity estimate (log intensity, higher = more binding, comparable within an allelic series).

With ATAAGCGG, the binding signal in experiment [1] was 10.3 upbm affinity estimate (log intensity, higher = more binding, comparable within an allelic series); in experiment [2], 10.3 upbm affinity estimate (log intensity, higher = more binding, comparable within an allelic series).

Regarding CACGTCCC, the binding signal in experiment [1] was 8.94 upbm affinity estimate (log intensity, higher = more binding, comparable within an allelic series); in experiment [2], 8.96 upbm affinity estimate (log intensity, higher = more binding, comparable within an allelic series).

As for ACCAGGGC, the binding signal in experiment [1] was 8.76 upbm affinity estimate (log intensity, higher = more binding, comparable within an allelic series); in experiment [2] it was 8.77 upbm affinity estimate (log intensity, higher = more binding, comparable within an allelic series).

ACCGCGGC: the binding signal in experiment [1] was 8.83 upbm affinity estimate (log intensity, higher = more binding, comparable within an allelic series); in experiment [2] it was 8.84 upbm affinity estimate (log intensity, higher = more binding, comparable within an allelic series).

On to GGCTATTA, for which the binding signal is 10.7 upbm affinity estimate (log intensity, higher = more binding, comparable within an allelic series) in experiment [1] and 10.6 upbm affinity estimate (log intensity, higher = more binding, comparable within an allelic series) in experiment [2].

Consider CGCCAGGA, for which the binding signal in experiment [1] was 8.64 upbm affinity estimate (log intensity, higher = more binding, comparable within an allelic series); in experiment [2], 8.64 upbm affinity estimate (log intensity, higher = more binding, comparable within an allelic series).

With CCCCAACG, the binding signal was 8.6 upbm affinity estimate (log intensity, higher = more binding, comparable within an allelic series) in experiment [1] and 8.67 upbm affinity estimate (log intensity, higher = more binding, comparable within an allelic series) in experiment [2].

Turning to ACACTCTG, the binding signal in experiment [1] was 10.6 upbm affinity estimate (log intensity, higher = more binding, comparable within an allelic series); in experiment [2] it was 10.5 upbm affinity estimate (log intensity, higher = more binding, comparable within an allelic series).

For CGGCGTAC, the binding signal in experiment [1] is 8.9 upbm affinity estimate (log intensity, higher = more binding, comparable within an allelic series); in experiment [2], 8.89 upbm affinity estimate (log intensity, higher = more binding, comparable within an allelic series).

As to CCCGTCAG, the binding signal was 9.01 upbm affinity estimate (log intensity, higher = more binding, comparable within an allelic series) in experiment [1] and 9.04 upbm affinity estimate (log intensity, higher = more binding, comparable within an allelic series) in experiment [2].

On to ATACTCCA, for which the binding signal in experiment [1] was 10.6 upbm affinity estimate (log intensity, higher = more binding, comparable within an allelic series); in experiment [2] it was 10.4 upbm affinity estimate (log intensity, higher = more binding, comparable within an allelic series).

Consider CTGATCAG, for which the binding signal was 8.97 upbm affinity estimate (log intensity, higher = more binding, comparable within an allelic series) in experiment [1] and 8.87 upbm affinity estimate (log intensity, higher = more binding, comparable within an allelic series) in experiment [2].

Turning to ACTGGCCC, the binding signal is 8.91 upbm affinity estimate (log intensity, higher = more binding, comparable within an allelic series) in experiment [1] and 8.87 upbm affinity estimate (log intensity, higher = more binding, comparable within an allelic series) in experiment [2].
